Experimental data reported in PubChem BioAssay AID504690 (Sanford-Burnham Center for Chemical Genomics, 2011).
The campaign covered roughly 350,000 compounds. About 2,700 (0.77%) were called active. The list comes from a sample in which actives are over-represented; it also holds similar structures and randomly drawn compounds. Values without a mark were called inactive.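 The calls were made as follows: active = inhibition reaching at least a set limit at 20 µM in the primary screen (cut at about 59% in these data); inactive = the rest.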

The compounds below were run on glucose-6-phosphate dehydrogenase-6-phosphogluconolactonase (Plasmodium falciparum 3D7) (assay: inhibition of malaria parasite G6PD (PfGluPho) – biochemical, fluorescence intensity, uHTS, primary screen (AID 504690;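 also: 0% = DMSO wells with substrate and 100% = DMSO wells lacking glucose-6-phosphate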)). Conditions: PfGluPho enzyme, NADPH resazurin-diaphorase fluorescence; at 20 µM; stronger effect = higher value.
For `Oc1ccc(N=Cc2c(O)ccc3ccccc23)cc1`, the inhibition was 62.9% (active). For `O=C(Nc1nc(-c2ccncc2)cs1)C1COc2ccccc2O1` (configuration not stated), the inhibition was 82.1% (active). For `CCSc1nnc(NC(=O)c2ccc(C)cc2)s1`, the inhibition was 92.9% (active). Work on `CCOC(=O)c1cc(-c2sc(NC(=O)c3ccccc3)nc2C)n(CCO)n1` yielded an inhibition of 5.2%. In the case of `COc1ccccc1C(=O)N/C(=C/c1ccco1)C(=O)Nc1ccc(C(=O)O)cc1`, the inhibition is reported as 7.16%. Work on `Cc1cccn2c(CNCC(C)Oc3cccnc3)c(C(=O)N3CCOCC3)nc12` (configuration not stated) yielded an inhibition of 9.53%. Compound `O=C(O)/C=C\C(=O)Nc1ccc(OCc2ccccc2)cc1` has an inhibition of -24.5%. `C=CCOc1ccc(C(=O)Nc2ccccc2C(=O)N2CCCC2)cc1` was tested, and the inhibition was 15.3%. For `O=[N+]([O-])c1ccc(COc2ccccc2CN2CCOCC2)cc1`, the inhibition was 36.1%. `COc1cccc(NC(=O)COC(=O)/C=C/c2ccco2)c1` gave an inhibition of 17.7%. In the case of `O=C(c1[nH]ncc1-c1ccc(Cl)cc1)C1CO1` (configuration not stated), the inhibition is reported as 2.19%. For `O=C(Nc1nnc(S(=O)(=O)N2CCOCC2)s1)c1cccc(Br)c1`, the inhibition was 103% (active). For `O=C1/C(=C\c2ccc([N+](=O)[O-])cc2)CS(=O)(=O)C/C1=C/c1ccc([N+](=O)[O-])cc1`, the inhibition was 77.6% (active). `Cc1ccc(/C=C/C(=O)Nc2cc(S(=O)(=O)N3CCCCCC3)ccc2OCC(F)(F)F)o1` showed an inhibition of 35.9%. With `CCN1CCCC1CNC(=O)c1ccc2c(c1)NC(=O)/C(=C\c1ccccc1F)S2` (configuration not stated) the inhibition was 127% (active). For `CN(Cc1ccco1)S(=O)(=O)c1nnc(NC(=O)c2ccccc2)s1`, the inhibition was 58.2%. In the case of `Cc1ccc(-c2cc(C(=O)NCc3cn(C)nc3C)c3cc(Br)ccc3n2)cc1`, the inhibition is reported as 3.11%. For `COc1cccc(NC(=O)NCc2ccc(F)cc2)c1`, the inhibition was 75.8% (active). Work on `O=C(Nc1cccc(S(=O)(=O)N2CCCCC2)c1)c1cncc(Br)c1` yielded an inhibition of 9.89%. `Cc1ccc(NC(=O)Cn2sc3ccccc3c2=O)cc1` was tested, and the inhibition was 125% (active). With `CN1CCN(c2nc(Nc3ccc(O)cc3)nc3ccccc23)CC1` the inhibition was 3.52%. With `O=C(COc1ccccc1)Nc1nonc1NC(=O)COc1ccccc1` the inhibition was 71.2% (active). `CCc1ccc2[nH]c(=O)c(Cc3ccccc3)c(O)c2c1` showed an inhibition of -9.56%. `CCOc1ccc(S(=O)(=O)N2CCCC(C(=O)N3CCC(C(N)=O)CC3)C2)cc1Cl` (configuration not stated) was tested, and the inhibition was -4.54%. For `COc1ccc(Nc2ncnc3sc(C)cc23)cc1`, the inhibition was 4.18%. For `CCOc1ccc(/C(O)=C2\C(=O)C(=O)N(c3ccc(OC)cc3)C2c2ccccc2[N+](=O)[O-])cc1` (configuration not stated), the inhibition was -3.26%. Compound `Cc1ccc(C=O)c([B-](F)(F)F)c1` has an inhibition of -13.1%. `Cc1ccc(-n2c(N)c(C(=O)N3CCOCC3)sc2=S)c(C)c1` was tested, and the inhibition was -1.21%. With `Cc1cc(C)c2c(c1)c(C)cc1nnc(SCC(=O)NCc3ccco3)n12` the inhibition was 46.3%. `O=C(Nc1c(Cl)cccc1Cl)C1CCC1` was tested, and the inhibition was -12.1%. With `C=C(C)C(=O)Nc1cccc(C2=NOC3(C2)C[C@H](C(N)=O)N(C(=O)C(c2ccccc2)c2ccccc2)C3)c1` (some centres not stated) the inhibition was -3.38%. `CCOc1ccc(S(=O)(=O)N2CCN(C(=S)NCC3CCCO3)CC2)cc1` (configuration not stated) was tested, and the inhibition was 8.65%. `COCc1cc(C)nc2sc3c(=O)n(-c4cccc5ccccc45)nnc3c12` was tested, and the inhibition was -2.51%. In the case of `CCN(CC)c1ccc2oc(=O)c(C)nc2c1`, the inhibition is reported as 94.1% (active). In the case of `COc1cccc(C(=O)Nc2nnc(S(=O)(=O)N3CCOCC3)s2)c1`, the inhibition is reported as 97.7% (active). Compound `CCCCn1c(N)c(N(CC(C)C)C(=O)c2cccc(S(=O)(=O)N3CC(C)OC(C)C3)c2)c(=O)[nH]c1=O` (configuration not stated) has an inhibition of -1.62%. `O=C(OCc1cn([C@@H]2C[C@H](c3ccc(Cl)cc3)N(Cc3cccs3)C[C@H]2O)nn1)c1ccccc1` showed an inhibition of 11.3%. For `COCCNC(=S)Nc1cc(S(=O)(=O)N2CCOCC2)ccc1N1CCCCC1`, the inhibition was 76.4% (active). With `COc1cccc(-n2c(=S)sc3c(=O)n(-c4ccccc4OC)c(SCC4OCCO4)nc32)c1` the inhibition was 22.9%. In the case of `COc1ccc(Nc2ccc3ccccc3c2)cc1`, the inhibition is reported as 53.2%. In the case of `Cc1noc(C)c1CSc1nc2cc(S(=O)(=O)N3CCOCC3)ccc2o1`, the inhibition is reported as 46.6%. `Cn1c(CCC(=O)OCC(=O)NCc2ccccc2Cl)nc(=O)c2ccccc21` was tested, and the inhibition was 60.9% (active). In the case of `O=C(CN1CCN(c2cccc(Cl)c2)CC1)Nc1ccc(S(=O)(=O)N2CCOCC2)cc1`, the inhibition is reported as 7.9%. With `CC(C)C(c1nnnn1C1CCCC1)N1CCN(c2ccccc2F)CC1` (configuration not stated) the inhibition was 1.8%. In the case of `O=C(CN1CCN(c2ccc(O)cc2)CC1)Nc1ccc(-c2ccccc2)cc1`, the inhibition is reported as 69% (active). Work on `CCC(C)NCCOCCOc1ccc(Br)cc1C` (configuration not stated) yielded an inhibition of -3.69%. `S=C(NN=Cc1ccccn1)Nc1ccccn1` was tested, and the inhibition was 64% (active). Work on `O=C(OCc1ccccc1)N1CCC2CC1c1ccc(-c3ccc4c(c3)OCO4)cc12` (configuration not stated) yielded an inhibition of 2.75%. `Cc1nn(-c2ccccc2)c(Cl)c1/C=C/C(=O)c1ccc(O)cc1` was tested, and the inhibition was -22.8%. Work on `CCOc1[nH]n(-c2ccc(Cl)cc2)c(=O)c1C=Nc1ccc(O)cc1` yielded an inhibition of -1.23%. `CCOC(=O)N1CCN(C(=O)c2ccc3c(=O)n(CCc4ccc(OC)c(OC)c4)c(=O)[nH]c3c2)CC1` showed an inhibition of 0.32%. Compound `COc1cc(C(=O)NCc2ccncc2)cc(Br)c1OCc1ccccc1` has an inhibition of 10.8%. Work on `CCCNc1c(N)c(=O)c1=O` yielded an inhibition of -14.2%. `O=C(Nc1ccc(N2CCOCC2)c(Cl)c1)c1ccc(S(=O)(=O)N2CCOCC2)cc1` showed an inhibition of 0.32%. `O=C(Nc1ccc(S(=O)(=O)Nc2nccs2)cc1)c1cccc(S(=O)(=O)N2CCOCC2)c1` gave an inhibition of -1.66%. `COC(=O)c1c(C)[nH]c(C)c1-c1ccc([N+](=O)[O-])cc1` gave an inhibition of -17.8%. For `CC1(C)CC(=O)c2cc(OCC(=O)NCC3CCCO3)ccc2O1` (configuration not stated), the inhibition was 7.52%. In the case of `CC(C)(C)NC(=O)COc1ccc(CNc2ccc3[nH]c(=O)[nH]c3c2)cc1`, the inhibition is reported as 94.7% (active). In the case of `Cc1nc(N2CCOCC2)sc1C(=O)NN`, the inhibition is reported as 61.7% (active). Compound `CC(=O)Nc1ccc(NC(=O)CCN2C(=O)C3CC=CCC3C2=O)cc1` (configuration not stated) has an inhibition of -13%. `O=C(CSc1nnc(CN2CCCC2)n1-c1ccc(F)cc1)c1ccc2c(c1)OCO2` showed an inhibition of 8.99%. For `Cc1ccc(OS(=O)(=O)c2ccc(-c3csc(C)n3)s2)c(C)c1`, the inhibition was 17.7%. With `O=Cc1cn(-c2ccccc2)nc1-c1ccccn1` the inhibition was -1.58%. In the case of `C/C(CC(=O)NC(C)c1ccccc1)=N\NC(N)=S` (configuration not stated), the inhibition is reported as 6.14%. Work on `COC(=O)c1ccc(N2CCOCC2)c(NC(=O)c2ccc3c(c2)OCCO3)c1` yielded an inhibition of 9.1%. With `O=C(CNC(=O)c1cccs1)N/N=C/c1cccc(Br)c1` the inhibition was -3.31%. For `CCOC(OCC)c1ccc(/C=C\c2nccc(N)n2)cc1`, the inhibition was 5.93%. In the case of `Clc1ccc(Nc2ccc3ccccc3n2)cc1`, the inhibition is reported as 31.9%. Work on `NC(=O)C1=C[C@@H](c2ccc3c(c2)OCO3)C[C@@H](OCCCCO)O1` yielded an inhibition of 17.6%. With `CCOC(=O)C(=Cc1ccccc1OC)C(=O)OCC` the inhibition was -10.6%. With `O=C(CC1Oc2ccccc2NC1=O)NCCCN1CCN(Cc2ccccc2)CC1` (configuration not stated) the inhibition was 17.8%. `CCOC(=O)N1CCN(Cc2nc(Cc3cccc(C(F)(F)F)c3)no2)CC1` gave an inhibition of -8.4%. Work on `Cc1ccc(SC(C)C(=O)NCc2ccc(F)cc2)cc1` (configuration not stated) yielded an inhibition of 0.13%. For `C/C(=C\c1ccco1)CN1CCC(N2CCC(C(=O)N3CCOCC3)CC2)CC1`, the inhibition was -6.22%. `O=C(CN1CCN(c2ccc(O)cc2)CC1)Nc1cc(S(=O)(=O)N2CCOCC2)ccc1Cl` was tested, and the inhibition was 73.8% (active). Work on `CC1CCC2(CC1)NC(=O)N(CC(=O)c1ccc3c(c1)OCO3)C2=O` (configuration not stated) yielded an inhibition of 6.6%. For `CN(CC(=O)Nc1cccc2c1CCCC2)S(=O)(=O)c1ccc(Cl)cc1`, the inhibition was 6.22%. In the case of `O=C(NCCN=C1NS(=O)(=O)c2ccccc21)c1ccc(S(=O)(=O)N2CCOCC2)cc1`, the inhibition is reported as 4.66%. Work on `CC1CCC(NS(=O)(=O)c2ccc3c(c2)n(C)c(=O)c(=O)n3C)CC1` (configuration not stated) yielded an inhibition of -1.38%. For `COc1ccc(-n2c(C)cc(C(=O)CSc3nnc(-c4cccs4)o3)c2C)cc1`, the inhibition was 83.3% (active). `O=C(CSc1nc(Nc2ccccc2)nc(N2CCOCC2)n1)Nc1cc(Cl)ccc1O` gave an inhibition of 21.3%. Compound `CCCCSc1nc2c(c(=O)n1CC)SC(C)C2` (configuration not stated) has an inhibition of -22.8%. In the case of `COCCOC(=O)c1sc(=S)n(CCOC)c1N`, the inhibition is reported as 25.1%. Compound `C#CCOCCOCCOCCNc1nc(N2CCN(C(=O)CCCCCCCCCCNC(=O)[C@H]([C@@H](C)CC)n3cc(CCCCN=C(N)N)nn3)CC2)nc(N2CCN(C(=O)CCCCCCCCCCNC(=O)[C@H](CO)n3cc(CCCSC)nn3)CC2)n1` has an inhibition of 44.4%. For `COc1cc2ccccc2cc1C(=O)Nc1ccccc1C`, the inhibition was -15.2%. For `Cc1cc(C)c2[nH]c(=O)c(CN(Cc3ccccc3)C(=S)NCCCN(C)C)cc2c1`, the inhibition was -9.85%. For `COC(=O)c1ccc(OCC(=O)NC(C)(C)C)cc1`, the inhibition was 3.26%. `CN(Cc1nc(-c2cnccn2)no1)Cc1n[nH]c2c1CCCCC2` showed an inhibition of -10.5%. Compound `C=CCCC(=O)N1C[C@H]2CON(C)[C@H]2C[C@H]1c1cccc(Nc2ccccc2)c1` has an inhibition of 21.3%. `O=c1[nH]c2ccccc2s1` showed an inhibition of 5.6%. In the case of `FC(F)(F)C1CCCN(c2nsc3ccccc23)C1` (configuration not stated), the inhibition is reported as 110% (active). Compound `CC1CCCN(C(=O)Cn2c(=O)oc3cc(S(=O)(=O)N4CCCCC4C)ccc32)C1` (configuration not stated) has an inhibition of -4.91%.
